In a collection of fitness landscapes (doi:10.1016/j.celrep.2020.107928):
Whole data set: some 81,000 sequences, median “one-hybrid fitness for binding NBS DNA” near -0.1, cut for the highest 2% near 0.36. The list comes from a sample in which the highest values are over-represented; it also holds similar and randomly drawn sequences.

B1: Caulobacter ParB omega fusion; a variant is named by its letters at X, in order, B8GW30 (parent)
chain: MESVVVGEPGMSEGRRGLGRGLSALLGEVDAAPAQAPGEQLGGSREAPIEILQRNPDQPRRTFREEDLEDLSNSIREKGVLQPILVRPSPDTAGEYQIVAGERAWRAAQRAGLKTVPIMVRELDDLAVLEIGIIENVQRADLNVLEEALSYKVLMEKFERTQENIAQTIGKSXSHVANXMRLLXLPDEVQSYLVSGELTAXHARAIAAAADPVALAKQIIEGGLSVRETEALARKAPNLSAGKSKGGRPPRVKDTDTQALESDLSSVLGLDVSIDHRGSTGTLTITYATLEQLDDLCNRLTRGI

Variants of: B1
Assay: one-hybrid fitness for binding NBS DNA (the Noc-binding site; scaled: cognate 1, non-cognate 0); higher = stronger binding
Settings: with NBS DNA site
Summary of the method: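 In E. coli USO, a HIS3 reporter with its site placed 19 bp from the promoter was used to select Caulobacter ParB variants randomised at four specificity codons. Growth lasted 48 hours at 37°C on histidine-free M9 containing 0.1 mM IPTG and 5 mM 3-AT. Fitness was taken as the log change in variant-to-wild-type read ratio from Illumina sequencing of pre- and post-selection plasmids, rescaled between the non-cognate and cognate sites.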

| Variant | one-hybrid fitness for binding NBS DNA |
| --- | --- |
| TSVS | ≤ 0.2 |
| LDTG | ≤ 0.2 |
| DILR | ≤ 0.2 |
| RKCV | ≤ 0.2 |
| QAWY | ≤ 0.2 |
| QKWY | ≤ 0.2 |
| QKWM | ≤ 0.2 |
| QKWD | 0.405 |
| QKWS | 0.33 |
| QKWF | ≤ 0.2 |
| QAWR | 0.348 |
| QCWR | 0.49 |
| QPWR | ≤ 0.2 |
| QKWR | 0.462 |
| RLLS | 0.266 |
| SITS | ≤ 0.2 |
| LTLV | ≤ 0.2 |
| SPPA | ≤ 0.2 |
| RRRE | 0.219 |
| RRPH | 0.294 |
| RRRH | 0.808 |
| RPRH | ≤ 0.2 |
| RREH | 0.296 |

| Variant | one-hybrid fitness for binding NBS DNA |
| --- | --- |
| RCRH | 0.46 |
| RSRH | 0.335 |
| RRRL | 0.25 |
| RRYH | 0.436 |
| SHTT | ≤ 0.2 |
| VASP | ≤ 0.2 |
| SECF | ≤ 0.2 |
| NISL | ≤ 0.2 |
| QYDC | ≤ 0.2 |
| QYYC | ≤ 0.2 |
| QYKC | 0.371 |
| QYNC | ≤ 0.2 |
| QYRC | 0.38 |
| QYVC | ≤ 0.2 |
| MESV | ≤ 0.2 |
| SGNS | ≤ 0.2 |
| GITD | ≤ 0.2 |
| RVSA | ≤ 0.2 |
| RMCF | ≤ 0.2 |
| RMCL | ≤ 0.2 |
| RMCT | 0.366 |
| RLGM | ≤ 0.2 |
| RLGT | 0.389 |

| Variant | one-hybrid fitness for binding NBS DNA |
| --- | --- |
| RLCT | 0.396 |
| RLLT | 0.337 |
| RLPT | ≤ 0.2 |
| RLGC | ≤ 0.2 |
| RLCP | ≤ 0.2 |
| RLYT | 0.391 |
| RLCH | ≤ 0.2 |
| APPM | ≤ 0.2 |
| YKNV | ≤ 0.2 |
| MWIF | ≤ 0.2 |
| QMEK | ≤ 0.2 |
| LNIR | ≤ 0.2 |
| FVCG | ≤ 0.2 |
| LKHR | ≤ 0.2 |
| RLHY | ≤ 0.2 |
| RLRT | 0.657 |
| RLIT | 0.23 |
| RLHN | ≤ 0.2 |
| RLSP | ≤ 0.2 |
| RLHT | 0.437 |
| RTCC | ≤ 0.2 |
| RLST | 0.46 |
| RTCK | ≤ 0.2 |

| Variant | one-hybrid fitness for binding NBS DNA |
| --- | --- |
| RLSH | ≤ 0.2 |
| RTCT | 0.531 |
| RLWT | 0.23 |
| FWLT | ≤ 0.2 |
| PFLT | ≤ 0.2 |
| THKK | ≤ 0.2 |
| QSNE | ≤ 0.2 |
| SMHG | ≤ 0.2 |
| TFYD | ≤ 0.2 |
| RCCT | 0.39 |
| RLDT | ≤ 0.2 |
| RLQN | ≤ 0.2 |
| RLQD | ≤ 0.2 |
| RLKP | ≤ 0.2 |
| RLNT | 0.528 |
| RLKT | 0.644 |
| RLVT | 0.236 |
| RPCT | ≤ 0.2 |
| RLQT | 0.462 |
| RLNH | 0.201 |
| RSCT | 0.281 |
| KERP | ≤ 0.2 |
| SPFL | ≤ 0.2 |

| Variant | one-hybrid fitness for binding NBS DNA |
| --- | --- |
| PQIR | ≤ 0.2 |
| QSHW | ≤ 0.2 |
| AERM | ≤ 0.2 |
| QAMH | 0.219 |
| QTMC | ≤ 0.2 |
| QTMY | 0.232 |
| EMMN | ≤ 0.2 |
| QSMH | ≤ 0.2 |
| EMMK | 0.405 |
| QAMN | ≤ 0.2 |
| QSMR | 0.456 |
| QSMN | ≤ 0.2 |
| QTMR | 0.656 |
| EMMS | ≤ 0.2 |
| QAMR | 0.45 |
| LIRV | ≤ 0.2 |
| RMDQ | ≤ 0.2 |
| VSTS | ≤ 0.2 |
| CNRT | ≤ 0.2 |
| IWRR | ≤ 0.2 |
| PMRP | ≤ 0.2 |
| TVTG | ≤ 0.2 |
| HFAM | ≤ 0.2 |

| Variant | one-hybrid fitness for binding NBS DNA |
| --- | --- |
| DPVR | ≤ 0.2 |
| CHNI | ≤ 0.2 |
| QRMM | 0.334 |
| QPMR | ≤ 0.2 |
| QKMC | ≤ 0.2 |
| QIMR | 0.348 |
| QRMR | 0.971 |
| QKMR | 0.51 |
| QRMF | 0.25 |
| QCMR | 0.589 |
| QKMK | ≤ 0.2 |
| QMMD | ≤ 0.2 |
| QMML | ≤ 0.2 |
| QMMR | 0.523 |
| TRYK | ≤ 0.2 |
| DMET | ≤ 0.2 |
| PFSA | ≤ 0.2 |
| KETI | ≤ 0.2 |
| TMKT | ≤ 0.2 |
| FTAV | ≤ 0.2 |
| TYAQ | ≤ 0.2 |
| DFDS | ≤ 0.2 |
| QHMH | ≤ 0.2 |

| Variant | one-hybrid fitness for binding NBS DNA |
| --- | --- |
| QLMR | 0.437 |
| QLMP | ≤ 0.2 |
| QHMD | ≤ 0.2 |
| QHMR | 0.512 |
| QLMD | ≤ 0.2 |
| PNHV | ≤ 0.2 |
| LLMW | ≤ 0.2 |
| LSGP | ≤ 0.2 |
| QATN | ≤ 0.2 |
| QATP | ≤ 0.2 |
| QMTN | ≤ 0.2 |
| QITR | 0.417 |
| QVTD | ≤ 0.2 |
| QATR | 0.507 |
| QMTP | ≤ 0.2 |
| QVTS | 0.257 |
| QVTR | 0.38 |
| QMTR | 0.568 |
| QITP | ≤ 0.2 |
| QITH | ≤ 0.2 |
